This is an account of results in PubChem BioAssay (NCATS).

Results filed as inconclusive are left out. Activity calls are given as the source filed them. Calls come from the whole dose curve; as a rule, active = well fitted cell-killing curve with a large enough effect; inconclusive = small, poorly fitted or top-dose-only effect, or effect the other way; inactive = no such curve, though single readings can be large or run the other way.
Potency is the fitted concentration of half-maximal effect.

This assay can be described thus: Quantitative High-Throughput drug screen in 47 multiple myeloma cell lines against the NCATS MIPE library collection: FR4_PLB cell viability assay (AID 1918924; note: nearly all actives have a fitted effect of over 35% in size). As to conditions: FR4_PLB myeloma cells viability, CellTiter-Glo ATP, 48 h; series mostly up to 45.8 µM; viability (% of DMSO control): at the top concentration. The text has this: PI: Beverly A. Mock Ph.D.
Laboratory of Cancer Biology and Genetics,
Center for Cancer Research, National Cancer Institute,
National Institute of Health, Bethesda, Maryland
Drug resistance and disease progression are common in multiple myeloma (MM) patients, underscoring the need for new therapeutic combinations. […] We hypothesized that effective combinations would reduce MYC expression and enhance p16 activity. […] These preclinical data identify potentially useful drug combinations for evaluation in drug-resistant MM and reveal potential mechanisms of combined drug sensitivity.
Described herein is the primary MIPE qHTS used to cherrypick compounds. Validated compounds were then further tested for potential synergistic activiy.
[1] Peat TJ, Gaikwad SM, Dubois W, Gyabaah-Kessie N, Zhang S, Gorjifard S, Phyo Z, Andres M, Hughitt VK, Simpson RM, Miller MA, Girvin AT, Taylor A, Williams D, D'Antonio N, Zhang Y, Rajagopalan A, Flietner E, Wilson K, Zhang X, Shinn P, Klumpp-Thomas C, McKnight C, Itkin Z, Chen L, Kazandijian D, Zhang J, Michalowski AM, Simmons JK, Keats J, Thomas CJ, Mock BA. Drug combinations identified by high-throughput screening promote cell cycle transition and upregulate Smad pathways in myeloma. Cancer Lett. 2023 Aug 1;568:216284. doi: 10.1016/j.canlet.2023.216284. Epub 2023 Jun 24. PMID: 37356470; PMCID: PMC10408729.
SEQUENCE No. (e.g., 1, 2, 3, etc.); […] (e.g., Cells, Incubation, Reagent, etc.); VALUE and DESCRIPTION.
1; Cells; 5 uL; white, solid bottom 1536-well Greiner assay plate.
2; Compounds; 23 nL; Kalypsis pin tool (Wako USA) equipped with a 1536-well pin head to transfer to the assay plates.
3; Incubation; 48 hours; 37C incubation.
4; Reagent;5uL; CellTiter Glo (Promega).
5; Detector; 425V; Luminescence; Viewlux PerkinElmer.
NOTES (numbers refer to Sequence numbers above)
1. The cell-based screening methods employed in this study were like those previously published. Briefly, the corresponding myeloma cell lines were screened in 1,536-well plates with 500 cells, 5-uL per well for inhibition of cell viability (assessed by measuring ATP levels with CellTiterGlo).
2. NCATS MIPE 4.0 library of approved and investigational drugs were added using the Kalypsis pin tool. Wells treated with DMSO only for 100% viability and media only wells for 0% viability were used as controls.
3. The assay plates were covered and incubated for 48 hours in a 37C, 5% CO2 incubator with controlled humidity.
4. After 48 hours, CellTilter-GloTM luminescent substrate mix (Promega) reagent was added to the assay plate and plates we incubated for 5 min at room temperature.
5. Signal was measured as median relative luminescence units on a ViewLux (PerkinElmer) multiplate reader.
[1] Heske CM, Davis MI, Baumgart JT, Wilson K, Gormally MV, Chen L, Zhang X, Ceribelli M, Duveau DY, Guha R, Ferrer M, Arnaldez FI, Ji J, Tran HL, Zhang Y, Mendoza A, Helman LJ, Thomas CJ. Matrix Screen Identifies Synergistic Combination of PARP Inhibitors and Nicotinamide Phosphoribosyltransferase (NAMPT) Inhibitors in Ewing Sarcoma. Clin Cancer Res. 2017 Dec 1;23(23):7301-7311. doi: 10.1158/1078-0432.CCR-17-1121. Epub 2017 Sep 12. PMID: 28899971; PMCID: PMC6636827.
Background: In ATP-based viability assays light output follows the ATP content of the culture.
For the molecule `O=C(CCCCCCNC(=O)c1cnc(N(c2ccccc2)c2ccccc2)nc1)NO`, the Potency is 2.96 µM (active). In the case of `COc1cc2c(NC3CCN(C(C)C)CC3)nc(C3CCCCC3)nc2cc1OCCCN1CCCC1`, the Potency is 7.43 µM (active). `C=C1C(=CC=C2CCC[C@]3(C)[C@@H]([C@H](C)C=C[C@H](C)C(C)C)CC[C@@H]23)C[C@@H](O)C[C@@H]1O`: the Potency is 5.9 µM (active). Regarding `Cc1ccc(C(=O)Nc2ccc(CN3CCN(C)CC3)c(C(F)(F)F)c2)cc1C#Cc1cnc2cccnn12`, the Potency is 1.48 µM (active).

With `CCCCCN(CCC12CC3CC(CC(C3)C1)C2)C(=O)NCCCc1ccncc1`, the Potency is 18.7 µM (active). The same measure, in the same setting: the figure for `O=C(O)c1ccc2c(c1)nc(Nc1cccc(Cl)c1)c1ccncc12` is 5.26 µM (active). Still for that read-out and setting: then `Cc1cc(Nc2ncnc3ccc(-c4ccc(CNCCS(C)(=O)=O)o4)cc23)ccc1Oc1ccn2ncnc2c1`, with 18.7 µM (active); and `O=C(Cc1ccc(-c2ccc(OCCN3CCOCC3)cc2)cn1)NCc1ccccc1`, with 0.0093 µM (active). On the same count and under the same terms, then `CC(=O)c1c(C)c2cnc(Nc3ccc(N4CCNCC4)cn3)nc2n(C2CCCC2)c1=O`, with 18.7 µM (active); and `O=C(Nc1ncc(-c2cc(C(F)F)nn2-c2c(Cl)cccc2Cl)s1)C1CC1`, with 0.235 µM (active). Turning to `COc1cc(C(=O)NS(=O)(=O)c2ccccc2C)ccc1Cc1cn(C)c2ccc(NC(=O)OC3CCCC3)cc12`, the Potency was 23.5 µM (active).

On to `Nc1ncnc2c1c(-c1cnc3[nH]ccc3c1)nn2C1CCCC1`, for which the Potency was 0.662 µM (active).

As to `Nc1ccc(C(=O)c2cc3c(ccc4ccccc43)[nH]2)cc1`, the Potency was 1.18 µM (active). Same read-out and setting: then `Cn1cncc1[C@@](N)(c1ccc(Cl)cc1)c1ccc2c(c1)c(-c1cccc(Cl)c1)cc(=O)n2C`, with 20.9 µM (active); and `CNc1nccc(-c2cccnc2Oc2cc(C(=O)Nc3cccc(C(F)(F)F)c3)ccc2C)n1`, with 16.6 µM (active); and `CCOc1cc2ncc(C#N)c(Nc3ccc(F)c(Cl)c3)c2cc1NC(=O)C=CCN(C)C`, with 7.43 µM (active). Still for that read-out and setting: the figure for `Cc1cnc(Nc2ccc(F)cc2Cl)nc1-c1c[nH]c(C(=O)N[C@H](CO)c2cccc(Cl)c2)c1` is 29.6 µM (active). Take `O=C(NCCS(=O)(=O)c1ccc(C(F)(F)F)cn1)c1ccc(Cl)cc1`: the “viability (% of DMSO control)” value is 132% (inactive). With `COc1cc(=C2C=c3ccccc3=N2)[nH]c1=Cc1[nH]c(C)cc1C`, the Potency was 1.18 µM (active). On the same count and under the same terms, then `Nc1ncnc2c1c(-c1cccc(OCc3ccccc3)c1)cn2C1CC(CN2CCCC2)C1` (stereo not given), with 26.4 µM (active); and `CC(C)=CCCC(C)=CCCC(C)=CCSc1ccccc1C(=O)O`, with 1.18 µM (active). In the case of `O=C(O)[C@H](Cc1c[nH]c2ccccc12)N1C(=O)c2ccccc2C1=O`, the “viability (% of DMSO control)” value was 108% [at 92.2 µM] (inactive).

With `O=C(Nc1cc(C(F)(F)F)cc(C(F)(F)F)c1)c1cc(Cl)ccc1O`, the Potency is 1.32 µM (active). Turning to `CNC(=O)c1cc(Oc2ccc(NC(=O)Nc3cc(C(C)(C)C)nn3-c3ccc4ncccc4c3)c(F)c2)ccn1`, the Potency is 4.69 µM (active).

`CNC(=O)c1ccccc1Nc1nc(Nc2ccc(N3CCOCC3)cc2OC)ncc1Cl`: the Potency is 13.2 µM (active). For `CS(=O)(=O)c1ccc(-c2cnc(N)c(C(=O)Nc3ccccc3)n2)cc1`, the Potency was 18.7 µM (active).

For `CN1CCN(Cc2ccc(NC(=O)Nc3ccc(Oc4cc(NC(=O)C5CC5)ncn4)cc3)cc2C(F)(F)F)CC1`, the Potency was 0.296 µM (active).

For the molecule `NC(=O)c1cccc2cn(-c3ccc([C@@H]4CCCNC4)cc3)nc12`, the “viability (% of DMSO control)” value was 78.5% (inactive). On the same count and under the same terms, then `Clc1cccc(-c2nnnn2Cc2cccnc2)c1Cl`, with 97.4% (inactive); and `CC(=O)OCCN1C(=O)c2c(C)nc3ccc(S(=O)(=O)N4CCOCC4)cc3c2C1=O`, with 114% (inactive). Take `C[C@@H](Oc1cc(-c2cnn(C3CCNCC3)c2)cnc1N)c1c(Cl)ccc(F)c1Cl`: the Potency is 18.7 µM (active). As for `C=CC(=O)Nc1cc2c(Nc3ccc(F)c(Cl)c3)ncnc2cc1OCCCN1CCOCC1`, the Potency was 14.8 µM (active).

Take `OCCCNc1cc(-c2ccnc(Nc3cccc(Cl)c3)n2)ccn1`: the Potency is 0.118 µM (active). Still for that read-out and setting: the figure for `Nc1ccccc1NC(=O)c1ccc(CNc2nccc(-c3cccnc3)n2)cc1` is 0.935 µM (active). Still for that read-out and setting: then `O=C(O)C1(Cc2cccc(Nc3nccs3)n2)CCC(Oc2cccc(Cl)c2F)CC1` (stereo not given), with 0.418 µM (active). The same measure, in the same setting: the figure for `CCC1=C[C@@H]2CN(C1)Cc1c([nH]c3ccccc13)[C@@](C(=O)OC)(c1cc3c(cc1OC)N(C)[C@@H]1[C@@](O)(C(=O)OC)[C@H](OC(C)=O)[C@]4(CC)C=CCN5CC[C@]31[C@@H]54)C2` is 0.0047 µM (active); for `CCn1nnc2c(N3CCOCC3)nc(-c3ccc(NC(=O)Nc4ccc(C(=O)N5CCN(C)CC5)cc4)cc3)nc21` it is 0.0074 µM (active); for `O=C(CCCCCCC(=O)Nc1ccc([C@H]2O[C@@H](CSc3nc(-c4ccccc4)c(-c4ccccc4)o3)C[C@@H](c3ccc(CO)cc3)O2)cc1)NO` it is 11.8 µM (active). Turning to `CN(C1CCc2c(c3ccccc3n2CC(=O)O)C1)S(=O)(=O)c1ccc(F)cc1` (stereo not given), the “viability (% of DMSO control)” value was 114% (inactive).

Turning to `CNC(=O)CN1CCC(Oc2cc3c(Nc4cccc(Cl)c4F)ncnc3cc2OC)CC1`, the Potency was 0.0264 µM (active).
